Test results reported in paper PMC11006913.

Legend:
Assay in all cases: PBM; 200 nM protein, PBS
Settings in all cases: dsDNA, one strand shown
[1] = molecular target: CRX (Homo sapiens, UniProt O43186 26-111)
[2] = molecular target: CRX (Homo sapiens, UniProt O43186 26-111, E42D)
[3] = molecular target: VAX1 (Homo sapiens, UniProt Q5SQQ9 86-172)
[4] = molecular target: VAX1 (Homo sapiens, UniProt Q5SQQ9 86-172, T142I)
[5] = molecular target: VAX1 (Homo sapiens, UniProt Q5SQQ9 86-172, K157R)
[6] = molecular target: PITX2 (Homo sapiens, UniProt Q99697 72-157)
[7] = molecular target: CRX (Homo sapiens, UniProt O43186 26-111, R41L)
[8] = molecular target: NKX3-2 (Homo sapiens, UniProt P78367 192-278, P234S)
[9] = molecular target: NKX3-2 (Homo sapiens, UniProt P78367 192-278)
Chain of NKX3-2 (Homo sapiens, UniProt P78367 192-278) (P78367 192-278): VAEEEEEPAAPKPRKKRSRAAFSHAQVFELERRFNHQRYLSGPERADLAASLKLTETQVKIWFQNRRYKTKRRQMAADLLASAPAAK

Chain of CRX (Homo sapiens, UniProt O43186 26-111, E42D) (O43186 26-111 E42D): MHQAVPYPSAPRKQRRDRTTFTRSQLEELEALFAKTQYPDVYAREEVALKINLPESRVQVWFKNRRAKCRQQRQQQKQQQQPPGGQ
Chain of CRX (Homo sapiens, UniProt O43186 26-111, R41L) (O43186 26-111 R41L): as the sequence (O43186 26-111 E42D) above, with R16L, D17E counted along it
Chain of CRX (Homo sapiens, UniProt O43186 26-111) (O43186 26-111): as the sequence (O43186 26-111 E42D) above, with D17E counted along it
Chain of VAX1 (Homo sapiens, UniProt Q5SQQ9 86-172, T142I) (Q5SQQ9 86-172 T142I): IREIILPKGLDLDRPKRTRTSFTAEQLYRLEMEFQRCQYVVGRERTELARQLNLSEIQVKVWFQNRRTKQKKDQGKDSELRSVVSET
Chain of VAX1 (Homo sapiens, UniProt Q5SQQ9 86-172) (Q5SQQ9 86-172): as the sequence (Q5SQQ9 86-172 T142I) above, with I57T counted along it
Chain of VAX1 (Homo sapiens, UniProt Q5SQQ9 86-172, K157R) (Q5SQQ9 86-172 K157R): as the sequence (Q5SQQ9 86-172 T142I) above, with I57T, K72R counted along it
Chain of NKX3-2 (Homo sapiens, UniProt P78367 192-278, P234S) (P78367 192-278 P234S): as the sequence (P78367 192-278) above, with P43S counted along it

AACTTTAA
binding signal [1]: 10.5 upbm affinity estimate (log intensity, higher = more binding, comparable within an allelic series) | binding signal [2]: 10.2 upbm affinity estimate (log intensity, higher = more binding, comparable within an allelic series) | binding signal [3]: 9.82 upbm affinity estimate (log intensity, higher = more binding, comparable within an allelic series) | binding signal [4]: 9.35 upbm affinity estimate (log intensity, higher = more binding, comparable within an allelic series) | binding signal [5]: 9.35 upbm affinity estimate (log intensity, higher = more binding, comparable within an allelic series)

CGTTAATC
binding signal [1]: 12.8 upbm affinity estimate (log intensity, higher = more binding, comparable within an allelic series) | binding signal [2]: 12.6 upbm affinity estimate (log intensity, higher = more binding, comparable within an allelic series) | binding signal [6]: 12.4 upbm affinity estimate (log intensity, higher = more binding, comparable within an allelic series) | binding signal [7]: 12.3 upbm affinity estimate (log intensity, higher = more binding, comparable within an allelic series)

ATAGATTA
binding signal [1]: 12.7 upbm affinity estimate (log intensity, higher = more binding, comparable within an allelic series) | binding signal [2]: 12.5 upbm affinity estimate (log intensity, higher = more binding, comparable within an allelic series) | binding signal [6]: 12.3 upbm affinity estimate (log intensity, higher = more binding, comparable within an allelic series) | binding signal [7]: 12.3 upbm affinity estimate (log intensity, higher = more binding, comparable within an allelic series)

TAATCCTA
binding signal [1]: 13.4 upbm affinity estimate (log intensity, higher = more binding, comparable within an allelic series) | binding signal [2]: 13.4 upbm affinity estimate (log intensity, higher = more binding, comparable within an allelic series) | binding signal [6]: 13.2 upbm affinity estimate (log intensity, higher = more binding, comparable within an allelic series) | binding signal [7]: 13.3 upbm affinity estimate (log intensity, higher = more binding, comparable within an allelic series)

AGGGATTA
binding signal [1]: 13.6 upbm affinity estimate (log intensity, higher = more binding, comparable within an allelic series) | binding signal [2]: 13.7 upbm affinity estimate (log intensity, higher = more binding, comparable within an allelic series) | binding signal [6]: 13.5 upbm affinity estimate (log intensity, higher = more binding, comparable within an allelic series) | binding signal [7]: 13.7 upbm affinity estimate (log intensity, higher = more binding, comparable within an allelic series)

CCTCTGAC
binding signal [1]: 7.95 upbm affinity estimate (log intensity, higher = more binding, comparable within an allelic series) | binding signal [2]: 8.28 upbm affinity estimate (log intensity, higher = more binding, comparable within an allelic series) | binding signal [6]: 7.92 upbm affinity estimate (log intensity, higher = more binding, comparable within an allelic series) | binding signal [7]: 8.19 upbm affinity estimate (log intensity, higher = more binding, comparable within an allelic series)

ACGGATTA
binding signal [1]: 13.5 upbm affinity estimate (log intensity, higher = more binding, comparable within an allelic series) | binding signal [2]: 13.5 upbm affinity estimate (log intensity, higher = more binding, comparable within an allelic series) | binding signal [6]: 13.1 upbm affinity estimate (log intensity, higher = more binding, comparable within an allelic series) | binding signal [7]: 13.5 upbm affinity estimate (log intensity, higher = more binding, comparable within an allelic series)

GCGGATTA
binding signal [1]: 13.6 upbm affinity estimate (log intensity, higher = more binding, comparable within an allelic series) | binding signal [2]: 13.7 upbm affinity estimate (log intensity, higher = more binding, comparable within an allelic series) | binding signal [6]: 13.3 upbm affinity estimate (log intensity, higher = more binding, comparable within an allelic series) | binding signal [7]: 13.6 upbm affinity estimate (log intensity, higher = more binding, comparable within an allelic series)

CGCTGCCG
binding signal [1]: 8.07 upbm affinity estimate (log intensity, higher = more binding, comparable within an allelic series) | binding signal [2]: 8.09 upbm affinity estimate (log intensity, higher = more binding, comparable within an allelic series) | binding signal [3]: 6.84 upbm affinity estimate (log intensity, higher = more binding, comparable within an allelic series) | binding signal [4]: 7.05 upbm affinity estimate (log intensity, higher = more binding, comparable within an allelic series) | binding signal [7]: 8.04 upbm affinity estimate (log intensity, higher = more binding, comparable within an allelic series) | binding signal [5]: 6.97 upbm affinity estimate (log intensity, higher = more binding, comparable within an allelic series)

AGGATTAC
binding signal [1]: 13.1 upbm affinity estimate (log intensity, higher = more binding, comparable within an allelic series) | binding signal [2]: 13 upbm affinity estimate (log intensity, higher = more binding, comparable within an allelic series) | binding signal [6]: 12.9 upbm affinity estimate (log intensity, higher = more binding, comparable within an allelic series) | binding signal [7]: 13 upbm affinity estimate (log intensity, higher = more binding, comparable within an allelic series)

CTAATCCA
binding signal [1]: 13.3 upbm affinity estimate (log intensity, higher = more binding, comparable within an allelic series) | binding signal [2]: 13.3 upbm affinity estimate (log intensity, higher = more binding, comparable within an allelic series) | binding signal [6]: 13.2 upbm affinity estimate (log intensity, higher = more binding, comparable within an allelic series) | binding signal [7]: 13 upbm affinity estimate (log intensity, higher = more binding, comparable within an allelic series)

CAGGATTA
binding signal [1]: 13.1 upbm affinity estimate (log intensity, higher = more binding, comparable within an allelic series) | binding signal [2]: 13.2 upbm affinity estimate (log intensity, higher = more binding, comparable within an allelic series) | binding signal [6]: 12.9 upbm affinity estimate (log intensity, higher = more binding, comparable within an allelic series) | binding signal [7]: 13 upbm affinity estimate (log intensity, higher = more binding, comparable within an allelic series)

CAACCTGC
binding signal [1]: 8.42 upbm affinity estimate (log intensity, higher = more binding, comparable within an allelic series) | binding signal [2]: 8.42 upbm affinity estimate (log intensity, higher = more binding, comparable within an allelic series) | binding signal [7]: 8.35 upbm affinity estimate (log intensity, higher = more binding, comparable within an allelic series)

CGTTCTAC
binding signal [1]: 8.44 upbm affinity estimate (log intensity, higher = more binding, comparable within an allelic series) | binding signal [2]: 8.39 upbm affinity estimate (log intensity, higher = more binding, comparable within an allelic series) | binding signal [7]: 8.27 upbm affinity estimate (log intensity, higher = more binding, comparable within an allelic series)

AGTGCACG
binding signal [1]: 8.25 upbm affinity estimate (log intensity, higher = more binding, comparable within an allelic series) | binding signal [2]: 8.27 upbm affinity estimate (log intensity, higher = more binding, comparable within an allelic series) | binding signal [7]: 8.23 upbm affinity estimate (log intensity, higher = more binding, comparable within an allelic series)

AATAATCT
binding signal [1]: 12.7 upbm affinity estimate (log intensity, higher = more binding, comparable within an allelic series) | binding signal [2]: 12.7 upbm affinity estimate (log intensity, higher = more binding, comparable within an allelic series) | binding signal [7]: 12.6 upbm affinity estimate (log intensity, higher = more binding, comparable within an allelic series)

AATTCCAT
binding signal [1]: 10.2 upbm affinity estimate (log intensity, higher = more binding, comparable within an allelic series) | binding signal [2]: 10.1 upbm affinity estimate (log intensity, higher = more binding, comparable within an allelic series) | binding signal [7]: 9.91 upbm affinity estimate (log intensity, higher = more binding, comparable within an allelic series)

CACGGCGA
binding signal [1]: 8.27 upbm affinity estimate (log intensity, higher = more binding, comparable within an allelic series) | binding signal [2]: 8.25 upbm affinity estimate (log intensity, higher = more binding, comparable within an allelic series) | binding signal [7]: 8.27 upbm affinity estimate (log intensity, higher = more binding, comparable within an allelic series)

GTTTAAAA
binding signal [1]: 9.91 upbm affinity estimate (log intensity, higher = more binding, comparable within an allelic series) | binding signal [2]: 9.79 upbm affinity estimate (log intensity, higher = more binding, comparable within an allelic series) | binding signal [7]: 9.59 upbm affinity estimate (log intensity, higher = more binding, comparable within an allelic series)

GGCGTCCC
binding signal [1]: 8.17 upbm affinity estimate (log intensity, higher = more binding, comparable within an allelic series) | binding signal [2]: 8.13 upbm affinity estimate (log intensity, higher = more binding, comparable within an allelic series) | binding signal [7]: 8.1 upbm affinity estimate (log intensity, higher = more binding, comparable within an allelic series)

GTAGCAAC
binding signal [1]: 8.55 upbm affinity estimate (log intensity, higher = more binding, comparable within an allelic series) | binding signal [2]: 8.49 upbm affinity estimate (log intensity, higher = more binding, comparable within an allelic series) | binding signal [7]: 8.42 upbm affinity estimate (log intensity, higher = more binding, comparable within an allelic series)

ACGGTCCG
binding signal [1]: 8.25 upbm affinity estimate (log intensity, higher = more binding, comparable within an allelic series) | binding signal [2]: 8.46 upbm affinity estimate (log intensity, higher = more binding, comparable within an allelic series) | binding signal [7]: 8.16 upbm affinity estimate (log intensity, higher = more binding, comparable within an allelic series)

AATATTAC
binding signal [1]: 10.1 upbm affinity estimate (log intensity, higher = more binding, comparable within an allelic series) | binding signal [2]: 9.84 upbm affinity estimate (log intensity, higher = more binding, comparable within an allelic series) | binding signal [7]: 9.61 upbm affinity estimate (log intensity, higher = more binding, comparable within an allelic series)

ACCAGTCG
binding signal [1]: 8.53 upbm affinity estimate (log intensity, higher = more binding, comparable within an allelic series) | binding signal [2]: 8.43 upbm affinity estimate (log intensity, higher = more binding, comparable within an allelic series) | binding signal [8]: 10.4 upbm affinity estimate (log intensity, higher = more binding, comparable within an allelic series) | binding signal [7]: 8.32 upbm affinity estimate (log intensity, higher = more binding, comparable within an allelic series) | binding signal [9]: 10.4 upbm affinity estimate (log intensity, higher = more binding, comparable within an allelic series)

AGTGTGTC
binding signal [1]: 8.28 upbm affinity estimate (log intensity, higher = more binding, comparable within an allelic series) | binding signal [2]: 8.38 upbm affinity estimate (log intensity, higher = more binding, comparable within an allelic series) | binding signal [7]: 8.38 upbm affinity estimate (log intensity, higher = more binding, comparable within an allelic series)

GCTTAAGC
binding signal [1]: 12.8 upbm affinity estimate (log intensity, higher = more binding, comparable within an allelic series) | binding signal [2]: 12.7 upbm affinity estimate (log intensity, higher = more binding, comparable within an allelic series) | binding signal [7]: 11.7 upbm affinity estimate (log intensity, higher = more binding, comparable within an allelic series)

GCAACCGC
binding signal [1]: 8.47 upbm affinity estimate (log intensity, higher = more binding, comparable within an allelic series) | binding signal [2]: 8.38 upbm affinity estimate (log intensity, higher = more binding, comparable within an allelic series) | binding signal [7]: 8.34 upbm affinity estimate (log intensity, higher = more binding, comparable within an allelic series)

GCAGATCA
binding signal [1]: 10.3 upbm affinity estimate (log intensity, higher = more binding, comparable within an allelic series) | binding signal [2]: 10 upbm affinity estimate (log intensity, higher = more binding, comparable within an allelic series) | binding signal [7]: 9.94 upbm affinity estimate (log intensity, higher = more binding, comparable within an allelic series)

ACGCCACG
binding signal [1]: 8.27 upbm affinity estimate (log intensity, higher = more binding, comparable within an allelic series) | binding signal [2]: 8.14 upbm affinity estimate (log intensity, higher = more binding, comparable within an allelic series) | binding signal [7]: 8.23 upbm affinity estimate (log intensity, higher = more binding, comparable within an allelic series)

ACACTACC
binding signal [1]: 8.32 upbm affinity estimate (log intensity, higher = more binding, comparable within an allelic series) | binding signal [2]: 8.19 upbm affinity estimate (log intensity, higher = more binding, comparable within an allelic series) | binding signal [7]: 8.34 upbm affinity estimate (log intensity, higher = more binding, comparable within an allelic series)
